# According to PubChem BioAssay AID1159580 (chemical genetic matrix, 2015):
# Several values for one entry are separate records, joined by “and”; a condition that tells them apart may be missing. Identical values can stand only once. Hit rate of the full screen: of about 5,500 compounds, about 2,000 (36%) were called active. About 18% were inconclusive and are not listed. Some of the results follow. Unmarked numbers belong to inactive results. No stated cut-off is given here; in the data, active means normalized growth mostly below about 0.91 (no sharp cut-off); inconclusive means no clear call, values can overlap the other calls; inactive means mostly above about 0.92.
# Experiment: chemical genetic growth profiling, strain panel (AID 1159580);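 further: tested at 20 µM; growth read once vehicle control cultures reached saturation at 30 °C; 1 = growth at the plate median or of vehicle wells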
# Conditions: S. cerevisiae deletion strains, growth OD
structure (smiles),measurement,setting,value
c1ccc2c(c1)CN1CCCC1=N2,normalized growth,"locus YAL021C, strain ccr4, stronger effect = lower value",0.998
same,normalized growth,"locus YAL026C, strain drs2, stronger effect = lower value",1
same,normalized growth,"locus YAL030W, strain snc1, stronger effect = lower value",1
same,normalized growth,"locus YBL061C, strain skt5, stronger effect = lower value",0.999
same,normalized growth,"locus YBR009C, strain hhf1, stronger effect = lower value",0.987
same,normalized growth,"locus YBR021W, strain FUR4, stronger effect = lower value",1.19 [resistant] (active)
same,normalized growth,"locus YBR023C, strain chs3, stronger effect = lower value",1
same,normalized growth,"locus YBR171W, strain sec66, stronger effect = lower value",1
same,normalized growth,"locus YBR229C, strain ROT2, stronger effect = lower value",1.01
same,normalized growth,"locus YBR231C, strain swc5, stronger effect = lower value",0.997
same,normalized growth,"locus YBR279W, strain paf1, stronger effect = lower value",0.996
same,normalized growth,"locus YCL011C, strain gbp2, stronger effect = lower value",1.01
same,normalized growth,"locus YCL016C, strain dcc1, stronger effect = lower value",0.997
same,normalized growth,"locus YCL029C, strain bik1, stronger effect = lower value",0.972
same,normalized growth,"locus YCL061C, strain MRC1, stronger effect = lower value",1.01
same,normalized growth,"locus YCL069W, strain vba3, stronger effect = lower value",1
same,normalized growth,"locus YCR088W, strain abp1, stronger effect = lower value",0.998
same,normalized growth,"locus YDL005C, strain med2, stronger effect = lower value",0.993
same,normalized growth,"locus YDL035C, strain GPR1, stronger effect = lower value",1.03
same,normalized growth,"locus YDL040C, strain nat1, stronger effect = lower value",1
same,normalized growth,"locus YDL074C, strain BRE1, stronger effect = lower value",1.01
same,normalized growth,"locus YDL101C, strain DUN1, stronger effect = lower value",0.99
same,normalized growth,"locus YDL134C, strain PPH21, stronger effect = lower value",1.01
same,normalized growth,"locus YDL185W, strain tfp1, stronger effect = lower value",0.971
same,normalized growth,"locus YDL192W, strain arf1, stronger effect = lower value",0.985
same,normalized growth,"locus YDR001C, strain nth1, stronger effect = lower value",0.992
same,normalized growth,"locus YDR069C, strain doa4, stronger effect = lower value",1
same,normalized growth,"locus YDR101C, strain arx1, stronger effect = lower value",0.978
same,normalized growth,"locus YDR137W, strain rgp1, stronger effect = lower value",1.01
same,normalized growth,"locus YDR150W, strain NUM1, stronger effect = lower value",0.998
same,normalized growth,"locus YDR159W, strain sac3, stronger effect = lower value",0.991
same,normalized growth,"locus YDR162C, strain NBP2, stronger effect = lower value",1.02
same,normalized growth,"locus YDR195W, strain ref2",0.968
same,normalized growth,"locus YDR297W, strain sur2, stronger effect = lower value",1
same,normalized growth,"locus YDR318W, strain mcm21, stronger effect = lower value",0.988
same,normalized growth,"locus YDR334W, strain swr1, stronger effect = lower value",0.999
same,normalized growth,"locus YDR335W, strain msn5, stronger effect = lower value",1.01
same,normalized growth,"locus YDR388W, stronger effect = lower value",0.989
same,normalized growth,"locus YDR392W, strain spt3, stronger effect = lower value",0.919
same,normalized growth,"locus YDR502C, strain sam2, stronger effect = lower value",0.988
same,normalized growth,"locus YEL003W, strain gim4, stronger effect = lower value",0.999
same,normalized growth,"locus YEL037C, strain rad23, stronger effect = lower value",0.999
same,normalized growth,"locus YEL061C, strain CIN8 (second series), stronger effect = lower value",0.996
same,normalized growth,"locus YEL061C, strain CIN8, stronger effect = lower value",1
same,normalized growth,"locus YER015W, strain faa2, stronger effect = lower value",0.998
same,normalized growth,"locus YER016W, strain bim1, stronger effect = lower value",1
same,normalized growth,"locus YER110C, stronger effect = lower value",0.967
same,normalized growth,"locus YER111C, strain swi4, stronger effect = lower value",1
same,normalized growth,"locus YER155C, strain BEM2 (second series), stronger effect = lower value",1
same,normalized growth,"locus YER155C, strain BEM2, stronger effect = lower value",0.993
same,normalized growth,"locus YER167W, strain BCK2, stronger effect = lower value",1
same,normalized growth,"locus YFR010W, strain ubp6, stronger effect = lower value",1
same,normalized growth,"locus YGL078C, strain dbp3, stronger effect = lower value",0.993
same,normalized growth,"locus YGL086W, strain mad1, stronger effect = lower value",0.967
same,normalized growth,"locus YGL167C, strain pmr1, stronger effect = lower value",0.995
same,normalized growth,"locus YGL173C, strain kem1, stronger effect = lower value",0.997
same,normalized growth,"locus YGL227W, strain vid30, stronger effect = lower value",0.993
same,normalized growth,"locus YGL240W, strain doc1, stronger effect = lower value",1.01
same,normalized growth,"locus YGL248W, strain PDE1, stronger effect = lower value",1
same,normalized growth,"locus YGL253W, strain hxk2, stronger effect = lower value",1
same,normalized growth,"locus YGR078C, strain PAC10, stronger effect = lower value",1.01
same,normalized growth,"locus YGR135W, strain pre9, stronger effect = lower value",0.998
same,normalized growth,"locus YGR229C, strain SMI1, stronger effect = lower value",1.03
same,normalized growth,"locus YGR252W, strain gcn5, stronger effect = lower value",1.1
same,normalized growth,"locus YHR013C, strain ard1, stronger effect = lower value",0.983
same,normalized growth,"locus YHR027C, strain rpn1, stronger effect = lower value",1.01
same,normalized growth,"locus YHR030C, strain SLT2, stronger effect = lower value",1.01 and 0.994
same,normalized growth,"locus YHR079C, strain IRE1 (second series), stronger effect = lower value",0.97
same,normalized growth,"locus YHR079C, strain IRE1, stronger effect = lower value",1.02
same,normalized growth,"locus YHR094C, strain hxt1, stronger effect = lower value",0.991
same,normalized growth,"locus YHR129C, strain ARP1, stronger effect = lower value",0.995
same,normalized growth,"locus YHR142W, strain chs7, stronger effect = lower value",1.01
same,normalized growth,"locus YHR200W, strain rpn10, stronger effect = lower value",0.979
same,normalized growth,"locus YIL066C, strain RNR3, stronger effect = lower value",1.01
same,normalized growth,"locus YIL073C, strain SPO22, stronger effect = lower value",0.906
same,normalized growth,"locus YIL125W, strain kgd1, stronger effect = lower value",0.989
same,normalized growth,"locus YIR030C, strain dcg1, stronger effect = lower value",0.985
same,normalized growth,"locus YJL092W, strain hpr5, stronger effect = lower value",0.995
same,normalized growth,"locus YJL095W, strain BCK1 (second series), stronger effect = lower value",1
same,normalized growth,"locus YJL095W, strain BCK1, stronger effect = lower value",1 and 0.988
same,normalized growth,"locus YJL115W, strain asf1, stronger effect = lower value",1
same,normalized growth,"locus YJL129C, strain trk1, stronger effect = lower value",1.01
same,normalized growth,"locus YJL134W, strain LCB3, stronger effect = lower value",1.01
same,normalized growth,"locus YJL154C, strain vps35, stronger effect = lower value",0.996
same,normalized growth,"locus YJL164C, strain tpk1, stronger effect = lower value",1.01
same,normalized growth,"locus YJL166W, strain qcr8, stronger effect = lower value",1
same,normalized growth,"locus YJL168C, strain set2, stronger effect = lower value",0.98
same,normalized growth,"locus YJL187C, strain SWE1 (second series), stronger effect = lower value",0.99
same,normalized growth,"locus YJL187C, strain SWE1, stronger effect = lower value",1
same,normalized growth,"locus YJR043C, strain POL32, stronger effect = lower value",1.06
same,normalized growth,"locus YJR066W, strain TOR1, stronger effect = lower value",0.989
same,normalized growth,"locus YKL009W, strain mrt4, stronger effect = lower value",0.955
same,normalized growth,"locus YKL068W, stronger effect = lower value",0.984
same,normalized growth,"locus YKL085W, strain MDH1 (second series), stronger effect = lower value",0.981
same,normalized growth,"locus YKL085W, strain MDH1, stronger effect = lower value",0.981
same,normalized growth,"locus YKL160W, strain elf1, stronger effect = lower value",1
same,normalized growth,"locus YKL190W, strain CNB1, stronger effect = lower value",1.01
same,normalized growth,"locus YKR001C, strain vps1, stronger effect = lower value",0.98
same,normalized growth,"locus YKR026C, strain gcn3, stronger effect = lower value",0.992
same,normalized growth,"locus YKR091W, strain srl3, stronger effect = lower value",0.994
same,normalized growth,"locus YLL001W, strain dnm1, stronger effect = lower value",0.988
same,normalized growth,"locus YLL026W, stronger effect = lower value",0.996
same,normalized growth,"locus YLL041C, strain sdh2, stronger effect = lower value",0.996
same,normalized growth,"locus YLR027C, strain aat2, stronger effect = lower value",1.01
same,normalized growth,"locus YLR039C, strain RIC1, stronger effect = lower value",1.01
same,normalized growth,"locus YLR058C, strain SHM2, stronger effect = lower value",1
same,normalized growth,"locus YLR102C, strain apc9, stronger effect = lower value",0.981
same,normalized growth,"locus YLR113W, strain HOG1, stronger effect = lower value",0.973
same,normalized growth,"locus YLR221C, strain rsa3, stronger effect = lower value",0.999
same,normalized growth,"locus YLR258W, strain gsy2, stronger effect = lower value",1
same,normalized growth,"locus YLR262C, strain YPT6 (second series), stronger effect = lower value",1.02
same,normalized growth,"locus YLR262C, strain YPT6, stronger effect = lower value",1.04
same,normalized growth,"locus YLR268W, strain sec22, stronger effect = lower value",0.951
same,normalized growth,"locus YLR320W, strain mms22, stronger effect = lower value",1.01
same,normalized growth,"locus YLR330W, strain CHS5, stronger effect = lower value",0.996
same,normalized growth,"locus YLR342W, strain FKS1 (second series), stronger effect = lower value",1.08
same,normalized growth,"locus YLR342W, strain FKS1, stronger effect = lower value",1.01
same,normalized growth,"locus YLR357W, strain rsc2, stronger effect = lower value",0.991
same,normalized growth,"locus YLR370C, strain arc18, stronger effect = lower value",1.01
same,normalized growth,"locus YLR371W, strain rom2, stronger effect = lower value",0.965
same,normalized growth,"locus YLR384C, strain iki3, stronger effect = lower value",0.988
same,normalized growth,"locus YLR418C, strain cdc73, stronger effect = lower value",1
same,normalized growth,"locus YML016C, strain PPZ1, stronger effect = lower value",1
same,normalized growth,"locus YML032C, strain rad52, stronger effect = lower value",1.01
same,normalized growth,"locus YML120C, strain ndi1, stronger effect = lower value",1.01
same,normalized growth,"locus YML124C, strain tub3, stronger effect = lower value",1
same,normalized growth,"locus YMR058W, strain fet3, stronger effect = lower value",1
same,normalized growth,"locus YMR078C, strain ctf18, stronger effect = lower value",0.959
same,normalized growth,"locus YMR125W, strain sto1, stronger effect = lower value",1.01
same,normalized growth,"locus YMR129W, stronger effect = lower value",0.976
same,normalized growth,"locus YMR205C, strain PFK2, stronger effect = lower value",0.99
same,normalized growth,"locus YMR223W, strain ubp8, stronger effect = lower value",0.992
same,normalized growth,"locus YMR231W, strain pep5, stronger effect = lower value",0.996
same,normalized growth,"locus YMR263W, strain SAP30, stronger effect = lower value",0.991
same,normalized growth,"locus YMR307W, strain GAS1, stronger effect = lower value",1.21
same,normalized growth,"locus YNL067W, strain RPL9B, stronger effect = lower value",0.979
same,normalized growth,"locus YNL071W, strain lat1, stronger effect = lower value",1.01
same,normalized growth,"locus YNL153C, strain GIM3, stronger effect = lower value",1
same,normalized growth,"locus YNL183C, strain NPR1, stronger effect = lower value",0.967
same,normalized growth,"locus YNL209W, strain ssb2, stronger effect = lower value",1
same,normalized growth,"locus YNL233W, strain BNI4, stronger effect = lower value",1
same,normalized growth,"locus YNL248C, strain rpa49, stronger effect = lower value",1.01
same,normalized growth,"locus YNL250W, strain rad50, stronger effect = lower value",0.937
same,normalized growth,"locus YNL271C, strain bni1, stronger effect = lower value",0.989
same,normalized growth,"locus YNL298W, strain CLA4, stronger effect = lower value",0.996
same,normalized growth,"locus YNL307C, strain MCK1, stronger effect = lower value",0.972
same,normalized growth,"locus YNL322C, strain KRE1 (second series), stronger effect = lower value",1
same,normalized growth,"locus YNR049C, strain mso1, stronger effect = lower value",1
same,normalized growth,"locus YNR052C, strain pop2, stronger effect = lower value",0.992
same,normalized growth,"locus YOL006C, strain TOP1, stronger effect = lower value",0.918
same,normalized growth,"locus YOL012C, strain htz1",0.782
same,normalized growth,"locus YOL147C, strain pex11, stronger effect = lower value",0.995
same,normalized growth,"locus YOR001W, strain rrp6, stronger effect = lower value",1
same,normalized growth,"locus YOR061W, strain CKA2, stronger effect = lower value",0.998
same,normalized growth,"locus YOR069W, strain VPS5, stronger effect = lower value",0.998
same,normalized growth,"locus YOR070C, strain gyp1, stronger effect = lower value",0.993
same,normalized growth,"locus YOR080W, strain dia2, stronger effect = lower value",0.992
same,normalized growth,"locus YOR083W, strain WHI5, stronger effect = lower value",1
same,normalized growth,"locus YOR106W, strain vam3, stronger effect = lower value",1.02
same,normalized growth,"locus YOR136W, strain idh2, stronger effect = lower value",0.976
same,normalized growth,"locus YOR144C, strain elg1, stronger effect = lower value",1.01
same,normalized growth,"locus YOR184W, strain ser1, stronger effect = lower value",0.992
same,normalized growth,"locus YOR231W, strain MKK1, stronger effect = lower value",1.02
same,normalized growth,"locus YOR265W, strain rbl2, stronger effect = lower value",1.01
same,normalized growth,"locus YOR270C, strain vph1, stronger effect = lower value",1.02
same,normalized growth,"locus YOR290C, strain snf2, stronger effect = lower value",0.955
same,normalized growth,"locus YOR316C, strain cot1, stronger effect = lower value",0.98
same,normalized growth,"locus YPL051W, strain arl3, stronger effect = lower value",1.01
same,normalized growth,"locus YPL055C, strain LGE1, stronger effect = lower value",1
same,normalized growth,"locus YPL078C, strain atp4, stronger effect = lower value",1.01
same,normalized growth,"locus YPL106C, strain sse1, stronger effect = lower value",1.02
same,normalized growth,"locus YPL240C, strain hsp82, stronger effect = lower value",0.992
same,normalized growth,"locus YPL256C, strain CLN2, stronger effect = lower value",1
same,normalized growth,"locus YPR119W, strain clb2, stronger effect = lower value",0.966
same,normalized growth,"locus YPR141C, strain kar3, stronger effect = lower value",0.969
same,normalized growth,"locus YPR163C, strain tif3, stronger effect = lower value",0.997
same,normalized growth,"locus YPR167C, strain met16, stronger effect = lower value",0.976
same,normalized growth,"strain wtn01, stronger effect = lower value",0.957
